Screening data as filed in PubChem.
Most compounds without a hit are left out; they make up all but 6.5% or so of the library.
FMDV antiviral = antivirals against foot and mouth disease virus; 1.2% of 410,000 active; Potency, µM (series often up to 57.9 µM), for the others: at the top dose activity change, negative = inhibition, most hits filed as inhibitors; AID 1159524; FMDV antiviral cell-based qHTS; calls by dose curve; tested in HEK293T cells; also: read-out not given here; potency is read from the fitted curve at half-maximal effect; nearly all actives have a fitted effect of over 45% in size
Vaccinia Venus = inhibitors of vaccinia virus (Venus reporter); Vaccinia virus Venus reporter expression, fluorescence; 0.46% of 330,000 active; Potency, µM (doses to about 36.5 µM), for inactives: at the highest dose activity change, negative = inhibition, usual class: inhibitors; calls by dose curve; tested in A549 cells; also: potency is read from the fitted curve at half-maximal effect; nearly all actives have a fitted effect of over 30% in size
LASV entry inh = Lassa virus entry inhibition; 1.2% of 300,000 active; Lassa virus pseudotype entry inhibition, cell reporter; Potency, µM (doses to about 37.9 µM), inactives show top-dose activity change, negative = inhibition, actives largely listed as inhibitors; calls by dose curve; tested in HEK293 cells; also: potency is read from the fitted curve at half-maximal effect; nearly all actives have a fitted effect of over 50% in size
VACV mCherry inh = inhibitors of vaccinia virus infection (mCherry reporter signal) | Vaccinia virus mCherry reporter infection, fluorescence | Potency, µM (doses to about 36.5 µM), without a hit: at the highest dose activity change, negative = inhibition, most hits filed as inhibitors | 0.63% of 310,000 active; calls by dose curve; tested in A549 cells; also: potency is read from the fitted curve at half-maximal effect; nearly all actives have a fitted effect of over 35% in size
Marburg entry inh = Marburg virus entry inhibition; 1.8% of 300,000 active; Potency, µM (highest dose often 37.8 µM), without a hit: at the highest dose activity change, negative = inhibition, hits mostly inhibitors; AID 540276; Marburg virus pseudotyped entry inhibition, cell reporter; calls by dose curve; tested in HEK293 cells; also: potency is read from the fitted curve at half-maximal effect
HCMV inh = human cytomegalovirus inhibition; HFF cells, HCMV-luciferase reporter, 72 h; hits give low values; activity change, negative = inhibition, % at 57.5 µM; 4.5% of 410,000 active; AID 1259415; in the data active = activity change below about -60%; inconclusive = no clear call, values can overlap the other calls; inactive = above about -39%
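Compounds were evaluated in HFFs infected with an HCMV luciferase reporter virus (MOI 1 PFU/cell). Luciferase in lysates collected 72 h post infection served as the replication measure.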
* hit, by the source's call; i = inactive; ? = inconclusive; / = no result given; ! = not active in a repeat; [ ] = remark or other dose. % is scaled to controls: 0 for no effect and ±100 for the full control effect.

SMILES	FMDV antiviral	Vaccinia Venus	LASV entry inh	VACV mCherry inh	Marburg entry inh	HCMV inh
O=C(CN1C(=O)/C(=C/c2ccc(Cl)cc2)SC1=S)NC1C=CS(=O)(=O)C1 (stereo not drawn)	0.0%	/	/	/	/	-30.6
Fc1cccc(NCCc2c[nH]c3ccccc23)n1	37.7%	?	/	-28.8%	/	-2.9
CCOn1c(-n2nc(C)cc2C)nc2ccccc2c1=O	14.3%	/	-4.8%	/	-8.8%	-26.1
O=C1[C@H](Cc2ccccc2)NC/C=C\C[C@H](c2ccc(Cl)cc2)N1Cc1ccc(Cl)cc1	/	-21.1%	/	-3.3%	/	/
CC(NC(=O)c1cccc(NC(=O)c2nsc3ccccc23)c1)c1ccccc1 (stereo not drawn)	8.8%	-12.8%	?	-15.4%	/	15.7
Cc1ccc(OCCNC(=O)c2ccc(COc3ccccc3)o2)cc1	-4.7%	-12.5%	?	-5.2%	-3.9%	-21.0
COCc1[nH]nc2c1[C@@H](c1cccc(OC)c1)C(C#N)=C(N)O2	/	/	/	/	-2.7%	/
O=C(c1ccc(Br)s1)N(Cc1cccnc1)c1nc2ccc(F)cc2s1	-5.2%	-13.3%	1.5%[46.1 µM]	-0.7%	/	14.1
CCC(=O)N1CC2(CN(C(=O)NC(C)C)C2)c2c(n(C)c3cc(OC)ccc23)[C@H]1CO	/	/	/	/	/	15.3
Cc1ccc2ccc3ccc(C)nc3c2n1	-24.0%	-16.9%	/	-23.3%	/	-94.1*
CSc1ccc(CN2CCC(CO)(Cc3ccc(Cl)cc3)CC2)cc1	?	13.9%	12.6µM*	-5.8%	?	-39.2
Cc1ccc(O)c(-c2n[nH]c3c2C(c2ccc(F)cc2)N(Cc2ccco2)C3=O)c1 (stereo not drawn)	-21.4%	-14.5%	?	-15.4%	?	-10.9
CCN(CC)c1cc(C)c2cc(NC(=O)/C=C/c3cc(OC)c(OC)c(OC)c3)ccc2n1	-22.5%	-5.5%[7.34 µM]	?	0.8%[7.34 µM]	?	-99.8*
Cc1ccc2onc(CC(=O)Nc3ccc(C(C)C)cc3)c2c1	0.0%	-10.8%	-28.4%[46.1 µM]	-13.1%	/	-6.9
Cc1nc2ccccc2c(=O)n1-c1cc(F)ccc1F	-14.3%	-2.8%	-8.5%	i	?	4.7
Cc1cc(C(=O)N/N=C2\CC(=O)CC(C)(C)C2)c(C)n1-c1ccc(F)cc1	0.0%	-13.7%	6.0%	i	-13.7%	-64.3*
CC1=C/C(=C\C=C(C#N)C#N)N(C)c2ccccc21	-14.1%	118.8%	-0.4%[46.1 µM]	i	5.9%[46.1 µM]	-80.7*
Cc1cccc(C(=O)O/N=C(\N)c2ccccn2)c1	-55.4%	-1.0%	?	i	?	-15.9
CN=C1S/C(=C\c2cccn2-c2cccc(Br)c2)C(=O)N1C	4.6%	/	3.2%	/	-8.8%	-65.2*
Cc1ccc(C)n1Cc1ccc(C(=O)O)cc1	2.7%	/	-4.2%	/	9.2µM*	/
Cc1ccc(S(=O)(=O)N2C[C@H]3n4c(=O)ccc(=O)n4C[C@H](OC(=O)NCC4CCCCC4)[C@@]3(O)C2)cc1	31.6µM*	?	/	?	/	-102.2*
Cc1nc2ccc(NC(=O)c3ccc(Cl)c(S(=O)(=O)N(C)c4ccccc4)c3)cc2s1	8.91µM*	?	?	?	?	-101.5*
N#Cc1cccc(-c2ccc3c(c2)COCC(=O)N3CCN2CCOCC2)c1	/	/	/	/	/	-10.9
N#CC1=C(SCC(=O)c2ccc(Br)cc2)NC2=C(C(=O)CCC2)C1c1ccco1 (stereo not drawn)	?	?	?	?	8.91µM*	-25.5
COc1ccc(CCNC(=O)CN(C2CCCCC2)S(C)(=O)=O)cc1OC	/	-18.4%	7.2%	i	4.0%	-3.7
SMILES	FMDV antiviral	Vaccinia Venus	LASV entry inh	VACV mCherry inh	Marburg entry inh	HCMV inh
O=C(C1CCC1)N1CC(=O)N2[C@H](CO)[C@@H](c3ccc(Br)cc3)[C@@H]2C1	/	/	/	/	/	-5.2
COc1cccc(/C=C/C(=O)OCC(=O)c2c[nH]c3ccccc23)c1OC	25.1µM*	-9.8%	11.7%	-13.9%	2.3%	-17.2
CCC(C)NC(=O)CCc1nnc2ccc(N3CCC(C)CC3)nn12 (stereo not drawn)	-32.4%	?	6.3%[46.1 µM]	-4.8%	28.2%[46.1 µM]	-60.5*
O=C(C[n+]1ccccc1Br)c1ccc(I)cc1	/	-11.6%	/	-21.8%	/	/
Cc1ccc(NC2=C/C(=N/S(=O)(=O)c3cccs3)c3ccccc3C2=O)cc1C	-18.3%	-12.0%	3.6%	i	-6.7%	62.3
Cc1c(C)n(CCc2ccccc2)c2ncnc(NCCCO)c12	26.9%	/	/	/	/	98.7
CC(=O)C1=C(C)N(Cc2ccccc2)C(=O)NC1CCc1ccccc1 (stereo not drawn)	/	/	17.5%[14.3 µM]	/	?	/
Cn1c(=O)n(C)c2cc([N+](=O)[O-])c(N3CCN(C(=O)c4ccccc4Br)CC3)cc21	15.8µM*	-18.2%	?	i	?	?
Fc1cccc(Oc2ccc3c(-c4ccccc4F)noc3n2)c1	/	/	/	/	/	-24.6
CCCc1nc(SCC(=O)N2CCCC2)c2ccccc2n1	?	/	?	/	-19.2%	-89.2*
O=[N+]([O-])c1ccc(-c2cnc(NO)nc2)cc1	-7.5%	-21.6%	4.6%	-3.0%	-25.8%	-34.6
O=C(O)c1ccccc1N/N=C\c1ccnc2ccccc12	10µM*	-12.7%	?	/	3.98µM*	?
CCOC(=O)C(C)Sc1nc(-c2ccccn2)ncc1OC (stereo not drawn)	4.0%	-12.7%	-15.0%	?	?	-21.3
CN(C(=O)CSc1nc2ccc(NC(=O)c3ccc(F)cc3)cc2s1)c1ccccc1	?	-28.2%	?	-12.5%	?	-80.5*
Cc1ccc(-c2nnc(Nc3ccccc3)o2)cc1	/	-14.1%	?	i	1.64µM*	?
COc1cccc(CN2C(=O)C3(SCC(=O)N3c3cc(C)cc(C)c3)c3ccccc32)c1 (stereo not drawn)	-29.7%	-8.9%	?	-20.4%	/	-22.0
COc1ccc(-c2nc3ccccc3s2)cc1O	-58.2%	-16.2%	7.08µM*	-21.2%	7.08µM*	?
CCC1CCCCN1C(=O)CSc1nc2c([nH]c3ccccc32)c(=O)n1-c1cccc(OC)c1 (stereo not drawn)	-12.0%	-27.9%	?	?	/	-90.9*
